Results on 40 compounds are retold here after PubChem BioAssay (NCATS).

The target in experiment [1] is Retinal dehydrogenase 2 (Homo sapiens) (UniProt O94788). As to the kind of experiment: qHTS for Inhibitors of the Aldehyde Dehydrogenase Family (ALDH1A2) Confirmation screens (AID 2061314). Further: nearly all actives have a fitted effect of over 65% in size. Further: potency means the concentration at half of the fitted maximal effect. In general terms: Quantitative high-throughput screening tests each substance at several concentrations.
For experiment [2], the target named is Retinaldehyde dehydrogenase 3 (Homo sapiens) (UniProt P47895). As to the kind of experiment: qHTS for Inhibitors of the Aldehyde Dehydrogenase Family (ALDH1A3) Primary screen (AID 2061315).
Experiment [3] deals with Aldehyde dehydrogenase 1A1 (Homo sapiens) (UniProt P00352). As to the kind of experiment: qHTS for Inhibitors of the Aldehyde Dehydrogenase Family (ALDH1A1) Confirmatory screens (AID 2061316). Further: potency means the concentration at half of the fitted maximal effect; nearly all actives have a fitted effect of over 65% in size.

Inconclusive results are not listed. Entries that show only a call come without a potency. Activity calls are given as the source filed them. The call rests on the fitted dose curve; in most records, active means well fitted inhibition curve with a large enough effect; inconclusive means small, poorly fitted or top-dose-only effect; inactive means no such curve, though single readings can be large or run the other way.

Take `Cc1cc(C)n2nc(CNS(=O)(=O)c3cccc(Cl)c3)nc2n1`: the Potency entry in experiment [1] was “inactive”.
`O=C1CCCC2=C1C1(CCOCC1)N=C(Nc1nc3ccccc3o1)N2`: the Potency entry in experiment [2] is “inactive”.
The same measure, in the same setting: then `O=C(CSc1nnc(-c2cccc([S+](=O)([O-])N3CCCC3)c2)n1-c1ccccc1)Nc1ccc(Br)cc1`, with “inactive”.
Take `Nc1c(-c2ccncc2)cc[nH]c1=O`: the Potency in experiment [1] was 0.634 µM (active). Moreover, the Potency result in experiment [2] was “inactive”.
On to `CC(=O)Nc1sc2c(c1-c1nc3ccccc3s1)CCN(C1COC1)C2`, for which the Potency in experiment [1] is 14.2 µM (active); in experiment [3] it was 4 µM (active). Further, in experiment [2], the Potency entry was “inactive”.
For `O=S(=O)(Nc1nccs1)c1ccc(NCc2cccc(Br)c2O)cc1`, the Potency entry in experiment [2] was “inactive”.
Still for that read-out and setting: then `Oc1ccc(CNc2ccccn2)c2cccnc12`, with “inactive”.
For the compound `CN(C)c1ccc2c(=O)n3nc(Nc4ccc5c(c4)CCC5)sc3nc2c1`, in experiment [2], the Potency entry is “inactive”.
In the case of `OCc1ccc(-c2ccc3ncnc(NCc4nccs4)c3c2)o1`, the Potency is 14.2 µM (active) in experiment [1] and 4 µM (active) in experiment [3]. Besides, in experiment [2], the Potency result is “inactive”.
The like results for `O=S1(=O)N=C(Sc2cccc3cccnc23)c2ccccc21` were, in that order, “inactive”, 15.9 µM (active) and “inactive”.
As for `O=C(O)C1NCc2[nH]cnc2C1c1ccccc1` (configuration not stated), the Potency was 4 µM (active) in experiment [1] and 11.3 µM (active) in experiment [3]. In addition, the Potency entry in experiment [2] is “inactive”.
As to `CNc1cccc(S(=O)(=O)N2CCCN(S(=O)(=O)c3ccc4c(c3)OCCO4)CC2)c1`, in experiment [2], the Potency entry is “inactive”.
Same read-out and setting: for `COc1ccnc(NCc2ccc(O)c3ncccc23)c1` the value was “inactive”; for `N#Cc1c(-c2ccccc2C(F)(F)F)nc2ccccc2c1NCc1ccc(-c2ccnc(C(F)(F)F)c2)cc1`, “inactive”.
For `Cc1c(C(=O)OCc2ccco2)[nH]c2c1C(=O)CC(c1ccco1)C2` (configuration not stated), the values for the Potency in experiment [1] and in experiment [3] were 3.18 µM (active) and 1.42 µM (active), respectively. Moreover, in experiment [2], the Potency entry is “inactive”.
With `CS(=O)(=O)c1ccc(C(=O)OCC(=O)N2CCN(C3CCCCC3)CC2)cc1[N+](=O)[O-]`, the Potency result in experiment [2] was “inactive”.
The same measure, in the same setting: for `O=C(O)c1ccc(O)c2ncc(N3CCCN(CCc4ccncc4)CC3)cc12` the value was “inactive”; for `Cc1ccsc1CN(C)c1ncnc2ccc(-c3ccc4c(c3)OCO4)cc12`, “inactive”.
`CCOc1ccc(C(=O)N2CCN(Cc3cc(=O)n4nc(-c5cccc(OC)c5)sc4n3)CC2)cc1`: the Potency result in experiment [1] was “inactive”. For the same compound, in experiment [3], the Potency is 6.47 µM (active).
For the compound `O=[N+]([O-])c1cc(C(F)(F)F)ccc1N1CCN(C(=S)Nc2cc(Cl)ccn2)CC1`, the results for the Potency in experiment [1] and in experiment [3] were 14.2 µM (active) and 5.04 µM (active), respectively. For the same compound, in experiment [2], the Potency result was “inactive”.
Turning to `O=C(c1ccccc1O)N(Cc1ccco1)Cc1cccs1`, the values for the Potency in experiment [1] and in experiment [3] were 22.5 µM (active) and 11.3 µM (active), respectively. In experiment [2], the Potency result is “inactive”.
As to `COc1ccc2c(=O)n3nc(Nc4ccc5c(c4)CCC5)sc3nc2c1`, in experiment [2], the Potency result was “inactive”.
Still for that read-out and setting: then `Cc1c(C(N)=O)[nH]c2c1C(=O)CC(c1ccco1)C2` (configuration not stated), with “inactive”.
For `Cc1ccc(-c2nc3ccccc3s2)cc1NC(=O)c1ccc(-c2cccc(Cl)c2)o1`, the Potency in experiment [1] was 22.5 µM (active); in experiment [3], 8.96 µM (active). For the same compound, in experiment [2], the Potency result was “inactive”.
Regarding `Cc1ccc(OCCn2c(CCNC(=O)c3ccc(C(C)(C)C)cc3)nc3ccccc32)cc1`, the Potency entry in experiment [2] is “inactive”.
In the case of `Cn1nnnc1Sc1ncnc2scc(I)c12`, the Potency entry in experiment [1] and in experiment [2] was “inactive” in each case. For the same compound, the Potency in experiment [3] is 25.2 µM (active).
For the compound `O=C(CN(Cc1cccc2ccccc12)C1CC1)Nc1ccc(N2CCOCC2)cc1`, the Potency in experiment [1] is 11.3 µM (active). Also, the Potency result in experiment [2] is “inactive”.
Turning to `CCOC(=O)c1[nH]c2c(c1C)CCC(c1ccco1)C2` (configuration not stated), in experiment [2], the Potency result is “inactive”.
Still for that read-out and setting: then `O=c1c(Nc2ccc(Br)c(Br)c2)c(Nc2nnc(-c3ccncc3)s2)c1=O`, with “inactive”.
The same measure, in the same setting: for `Cc1csc(CNc2ncnc3ccc(-c4ccc(CO)o4)cc23)n1` the value was “inactive”; for `CC(=O)c1ccc(-c2ccc3ncnc(NCc4ccc(C)o4)c3c2)o1`, “inactive”.
As to `Cc1ccc(CN(C)c2ncnc3ccc(-c4ccc(CO)o4)cc23)o1`, the Potency is 11.3 µM (active) in experiment [1] and 2.52 µM (active) in experiment [3]. Also, the Potency entry in experiment [2] is “inactive”.
For `CN(C)c1cccc(-c2nnc(N3CCC(C(N)=O)CC3)s2)c1`, the Potency entry in experiment [2] was “inactive”.
On the same count and under the same terms, then `O=c1c2ccccc2nc2sc(NCc3ccccc3)nn12`, with “inactive”.
For `Cc1csc(CNc2ncnc3ccc(-c4ccc(C(C)O)o4)cc23)n1` (configuration not stated), the Potency in experiment [1] is 5.65 µM (active); in experiment [3] it was 11.3 µM (active). Further, the Potency result in experiment [2] was “inactive”.
As for `Nc1ccc(-c2ccnc(NCCCNC(=O)c3c(Cl)cccc3Cl)n2)cc1`, the Potency result in experiment [2] was “inactive”.
Still for that read-out and setting: then `COc1ccc2ncnc(NCc3cccs3)c2c1-c1ccc2c(c1)OCO2`, with “inactive”; and `CC(=O)Nc1sc2c(c1-c1nc3ccccc3s1)CCN(C(C)=O)C2`, with “inactive”.
On to `Cc1ccsc1CN(C)c1ncnc2ccc(-c3ccc(CO)o3)cc12`, for which the Potency entry in experiment [2] was “inactive”.
Consider `CCOC(=O)c1c(-c2ccc(C)o2)csc1NC(=O)CSc1nnnn1-c1ccccc1`, for which the Potency in experiment [1] was 5.04 µM (active); in experiment [3] it was 0.4 µM (active). Besides, the Potency result in experiment [2] is “inactive”.
